The list is not random: actives were taken first. Their share in the collection is about 19%.
DT40 TDP1 no CPT – qHTS for Inhibitors of human tyrosyl-DNA phosphodiesterase 1 (TDP1): qHTS in cells in absence of CPT; Potency, µM (top dose mostly 46.2 µM), usual class: inhibitors; hit rate 15% among 420,000; DT40 Tdp1-/- hTDP1 cells, no CPT, ATP luminescence, 48 h; note: nearly all actives have a fitted effect of over 55% in size
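Stably hTDP1-transfected Tdp1-null chicken DT40 cells were treated with library compounds minus camptothecin and grown for at least 48 hr at 37 °C, after which cellular ATP was quantified by luminescence.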
DT40 TDP1 CPT – growth inhibition of DT40 Tdp1-/-;hTDP1 cells with camptothecin (screen for TDP1 inhibitors); chicken DT40 Tdp1-/-;hTDP1 cells + 20 nM CPT, ATP luminescence, 48 h; Potency, µM (doses to about 46.2 µM), most hits filed as inhibitors; hit rate 12% among 420,000; note: nearly all actives have a fitted effect of over 55% in size
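Chicken DT40 Tdp1-/- cells complemented with human TDP1, 400 cells/well, exposed to compounds plus 20 nM camptothecin for at least 48 h at 37 C; viability read as ATP content by CellTiter-Glo luminescence.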
BCR signal inh – chronic active BCR signaling inhibition | ABC-DLBCL IkBa-CBG/CBR reporter, luminescence ratio, 4 h | Potency, µM (top dose mostly 46.1 µM), actives largely listed as inhibitors | hit rate 0.05% among 340,000 | AID 493014; active = well fitted inhibition curve with a large enough effect in the signal ratio, with a control signal flat, not every such curve was filed as active; inconclusive = small, poorly fitted or top-dose-only effect, or effect the other way, or a change in a side signal; the % refers to the signal ratio
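TMD8 ABC-DLBCL cells carrying doxycycline-inducible green luciferase fused to IkappaBalpha plus unfused red luciferase were exposed to compounds (up to 46 uM) for 4 hrs at 37C. Activity came from the overlap-corrected green/red luminescence ratio.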
IL-1B inflam inh – inhibitors of inflammasome signaling (IL-1 beta secretion); THP-1 LPS/ATP IL-1B secretion, AlphaLISA, 16 h; hits give low values; activity change, % at 57.5 µM; hit rate 4.7% among 360,000; AID 743279; in the data active = activity change below about -50%; inconclusive = mostly about -30% to -49%
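THP-1 cells pretreated 1 hr with compounds (up to 57.5 uM final), then stimulated with LPS (250 ng/mL final) plus ATP (1.25 mM final); secreted IL-1B measured by AlphaLISA after 16 hr, decreased signal indicating inhibition.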
SW480 rereplic – inducers of DNA re-replication in SW480 colon cancer cells | SW480 DNA re-replication, Hoechst DNA content imaging, 48 h | Potency, µM (top dose mostly 46.1 µM), most hits filed as activators | hit rate 1.8% among 340,000; note: nearly all actives have a fitted effect of over 55% in size
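Treated cells incubate 48 hr (37 C, 5% CO2), are stained 40 min with Hoechst, and nuclear fluorescence is enumerated; a rise in nuclei with high DNA signal marks re-replication.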
MCF10A rereplic – DNA re-replication induction in MCF 10a cells. Potency, µM (top dose mostly 46.1 µM), hits mostly activators. MCF 10A DNA re-replication, Hoechst nuclear intensity, 48 h. hit rate 2.9% among 350,000. AID 624296; note: nearly all actives have a fitted effect of over 50% in size
Numbers stand for hits; [ ] = remark or other dose. Unless noted, calls come from the whole dose curve; as a rule, active = well fitted curve in the direction sought with a large enough effect; inconclusive = small, poorly fitted or top-dose-only effect, or another doubt; inactive = no such curve, though single readings can be large; an effect the other way counts as inactive or inconclusive.

How did CN1C(=O)Cc2cc(S(=O)(=O)CCC(=O)Nc3ccc(Cl)cc3)ccc21 do in these assays?
DT40 TDP1 no CPT: inactive; DT40 TDP1 CPT: inactive

Results for COc1ccc2oc(=N)c(C(=O)Nc3ccccc3)cc2c1 ?
DT40 TDP1 no CPT: inconclusive; DT40 TDP1 CPT: inactive; BCR signal inh: inactive; IL-1B inflam inh: inactive; SW480 rereplic: inactive; MCF10A rereplic: inactive

What do the screens show for `Fc1ccc(CNc2ncnc3cc(Cl)ccc23)cc1`?
DT40 TDP1 no CPT: inconclusive; DT40 TDP1 CPT: inconclusive; BCR signal inh: inactive; IL-1B inflam inh: inactive; SW480 rereplic: inactive; MCF10A rereplic: inconclusive

Results for CC1CCCN(CCCNC(=O)c2ccc3c(c2)N(Cc2ccccc2F)C(=O)c2ccccc2S3(=O)=O)C1 (configuration not stated) ?
DT40 TDP1 no CPT: 15µM; DT40 TDP1 CPT: 23µM; BCR signal inh: inconclusive; IL-1B inflam inh: -65; SW480 rereplic: inconclusive; MCF10A rereplic: inactive

Results for COc1ccc(OCCCCn2c(-c3ccc(Cl)cc3)nc3ccccc3c2=O)cc1 ?
DT40 TDP1 no CPT: inconclusive; DT40 TDP1 CPT: inactive

Results for O=C(NCC(O)c1nc2ccccc2[nH]1)c1cc2ccccc2[nH]1 (configuration not stated) ?
DT40 TDP1 no CPT: inactive; DT40 TDP1 CPT: inactive; IL-1B inflam inh: inactive

Results for O=C1C2CCCCN2C(=O)N1CCN1CCN(c2ccc([N+](=O)[O-])cc2)CC1 (configuration not stated) ?
DT40 TDP1 no CPT: inconclusive; DT40 TDP1 CPT: inactive; BCR signal inh: inactive; IL-1B inflam inh: inactive; SW480 rereplic: inactive[9.22 µM]; MCF10A rereplic: inactive

How did O=C(Cc1c[nH]c2ccccc12)N[C@@H](Cc1c[nH]c2ccccc12)C(=O)O do in these assays?
DT40 TDP1 no CPT: inactive; DT40 TDP1 CPT: inactive; BCR signal inh: inactive; IL-1B inflam inh: inactive; SW480 rereplic: inactive; MCF10A rereplic: inactive

What do the screens show for `O=C(/C=C/c1ccc(F)cc1)NCCCN1CCN(CCCNC(=O)/C=C/c2ccc(F)cc2)CC1`?
DT40 TDP1 no CPT: 26µM; DT40 TDP1 CPT: inconclusive; BCR signal inh: inconclusive; IL-1B inflam inh: inactive; SW480 rereplic: inactive; MCF10A rereplic: inactive

How did CCCc1cc(C(=O)Nc2cccc(-c3nn[nH]n3)c2)sc1C do in these assays?
DT40 TDP1 no CPT: inactive; DT40 TDP1 CPT: inactive; IL-1B inflam inh: inactive

How did NC(=O)C1CCN(C(=O)c2ccc(NS(=O)(=O)c3ccc(Br)s3)cc2)CC1 do in these assays?
DT40 TDP1 no CPT: inactive; DT40 TDP1 CPT: inactive; BCR signal inh: inactive; IL-1B inflam inh: inactive; SW480 rereplic: inactive; MCF10A rereplic: inactive

What do the screens show for `Cc1cc2ncn(/N=C/c3ccc([N+](=O)[O-])o3)c2cc1C`?
DT40 TDP1 no CPT: 12.6µM; DT40 TDP1 CPT: 13µM; BCR signal inh: inconclusive; IL-1B inflam inh: inconclusive; SW480 rereplic: 20.6µM; MCF10A rereplic: 20.6µM

How did CNC(=O)C[C@H]1C(=O)N(c2ccccc2)C[C@@H]1C do in these assays?
DT40 TDP1 no CPT: inactive; DT40 TDP1 CPT: inactive; IL-1B inflam inh: inactive

Results for COc1ccc(OC)c(NC(=O)COc2coc(CN3CCCc4ccccc43)cc2=O)c1 ?
DT40 TDP1 no CPT: inconclusive; DT40 TDP1 CPT: inconclusive; BCR signal inh: inactive; IL-1B inflam inh: inactive; SW480 rereplic: inconclusive; MCF10A rereplic: inactive

What do the screens show for `CC(C)(C)C(=O)CC1(O)C(=O)N(Cc2ccccc2)c2ccccc21` (configuration not stated)?
DT40 TDP1 no CPT: inactive; DT40 TDP1 CPT: inactive; BCR signal inh: inactive; IL-1B inflam inh: inactive; SW480 rereplic: inactive; MCF10A rereplic: inactive

What do the screens show for `COc1cccc(/C=C/C(=O)c2ccc[nH]2)c1`?
DT40 TDP1 no CPT: inconclusive; DT40 TDP1 CPT: inconclusive; BCR signal inh: inconclusive; IL-1B inflam inh: -93.1; SW480 rereplic: inconclusive; MCF10A rereplic: inconclusive

Results for OCCc1c[nH]c2ccccc12 ?
DT40 TDP1 no CPT: inactive; DT40 TDP1 CPT: inactive; BCR signal inh: inactive; IL-1B inflam inh: inactive; SW480 rereplic: inactive; MCF10A rereplic: inactive

What do the screens show for `COc1ccc(NC(=O)C(c2cc3ccccc3o2)n2c(=O)c(-c3cc4ccccc4[nH]3)nc3ccccc32)cc1` (configuration not stated)?
DT40 TDP1 no CPT: inconclusive; DT40 TDP1 CPT: inconclusive; IL-1B inflam inh: inactive

What do the screens show for `Cc1cc(=O)n(-c2ccc3ccccc3n2)[nH]1`?
DT40 TDP1 no CPT: 21µM; DT40 TDP1 CPT: 18µM; BCR signal inh: inconclusive; IL-1B inflam inh: inactive; SW480 rereplic: inconclusive; MCF10A rereplic: inconclusive

What do the screens show for `O=C(CN1CCN(C(=O)C2CCN(C(=O)/C=C/c3ccccc3)CC2)CC1)Nc1ccccc1Cl`?
DT40 TDP1 no CPT: 18.4µM; DT40 TDP1 CPT: inconclusive; BCR signal inh: inactive; IL-1B inflam inh: inactive; SW480 rereplic: inconclusive; MCF10A rereplic: inactive

What do the screens show for `CCN1CCCC1CNC(=O)c1ccc2c(c1)NC(=O)/C(=C\c1ccc(C)cc1)S2` (configuration not stated)?
DT40 TDP1 no CPT: 16µM; DT40 TDP1 CPT: inconclusive; BCR signal inh: inconclusive; IL-1B inflam inh: inactive; SW480 rereplic: inconclusive; MCF10A rereplic: inconclusive

Results for O=C(CNc1cccc(C(F)(F)F)c1)N/N=C/c1cccc(Br)c1 ?
DT40 TDP1 no CPT: inconclusive; DT40 TDP1 CPT: 18µM; BCR signal inh: inconclusive; IL-1B inflam inh: inactive; SW480 rereplic: inactive; MCF10A rereplic: 21µM

What do the screens show for `CCOC(=O)c1cnc(SCCN2CCOCC2)nc1N`?
DT40 TDP1 no CPT: inactive; DT40 TDP1 CPT: inactive; BCR signal inh: inactive; IL-1B inflam inh: inactive; SW480 rereplic: inactive; MCF10A rereplic: inactive

What do the screens show for `Cc1cc(C(=O)N/N=C/c2ccc(O)c(O)c2O)c(C)n1-c1ccccc1`?
DT40 TDP1 no CPT: 3.3µM; DT40 TDP1 CPT: 4.6µM; BCR signal inh: inactive; IL-1B inflam inh: inactive; SW480 rereplic: inconclusive; MCF10A rereplic: inactive

How did COCCCNC(=O)c1ccc(-n2c(-c3ccccc3)cc3c2CCCC3)cc1 do in these assays?
DT40 TDP1 no CPT: 21µM; DT40 TDP1 CPT: inconclusive

What do the screens show for `Cc1c(C(=O)N(C)Cc2ccccc2)oc2c(Cl)cccc12`?
DT40 TDP1 no CPT: inconclusive; DT40 TDP1 CPT: inactive; BCR signal inh: inconclusive; IL-1B inflam inh: inactive; SW480 rereplic: inactive; MCF10A rereplic: 18µM

Results for CC(C)c1nc2ccccn2c1NC1CCCCC1 ?
DT40 TDP1 no CPT: inconclusive; DT40 TDP1 CPT: inactive; BCR signal inh: inconclusive; IL-1B inflam inh: inactive; SW480 rereplic: inactive; MCF10A rereplic: inactive

What do the screens show for `Cc1ccc(-n2c(=O)c3cccnc3n2CC(=O)Nc2cc(C)cc(C)c2)cc1`?
DT40 TDP1 no CPT: inactive; DT40 TDP1 CPT: inconclusive; BCR signal inh: inactive

What do the screens show for `CC(Oc1cccc(Cl)c1)C(=O)Nc1ccccc1C(=O)N1CCCCC1` (configuration not stated)?
DT40 TDP1 no CPT: inconclusive; DT40 TDP1 CPT: 23µM; BCR signal inh: inactive; IL-1B inflam inh: inactive; SW480 rereplic: inactive; MCF10A rereplic: inactive

Results for Cc1ccc(-c2nc3c(c(SCC(=O)N4CCOCC4)n2)COC(C)(C)C3)cc1 ?
DT40 TDP1 no CPT: inconclusive; DT40 TDP1 CPT: inconclusive; IL-1B inflam inh: inactive; SW480 rereplic: inactive; MCF10A rereplic: inactive

High-throughput results: PubChem BioAssay, National Center for Advancing Translational Sciences (NCATS)
